CHRM1 antagonist – human CHRM1 antagonism; CHO-K1 hM1, Fluo-8 calcium fluorescence, ACh EC80 antagonist; P11229; hit rate 1.3% among 360,000; inhibition, % at 3 µM;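 active means percent inhibition above its own plate's cutoff, namely the mean of that plate's compound wells plus 3 SD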;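 further: peak over basal fluorescence ratio during 140 s after agonist addition; 0% = ACh EC80 plus DMSO and 100% = DMSO alone without agonist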
Target sequence (P11229 whole entry, looked up): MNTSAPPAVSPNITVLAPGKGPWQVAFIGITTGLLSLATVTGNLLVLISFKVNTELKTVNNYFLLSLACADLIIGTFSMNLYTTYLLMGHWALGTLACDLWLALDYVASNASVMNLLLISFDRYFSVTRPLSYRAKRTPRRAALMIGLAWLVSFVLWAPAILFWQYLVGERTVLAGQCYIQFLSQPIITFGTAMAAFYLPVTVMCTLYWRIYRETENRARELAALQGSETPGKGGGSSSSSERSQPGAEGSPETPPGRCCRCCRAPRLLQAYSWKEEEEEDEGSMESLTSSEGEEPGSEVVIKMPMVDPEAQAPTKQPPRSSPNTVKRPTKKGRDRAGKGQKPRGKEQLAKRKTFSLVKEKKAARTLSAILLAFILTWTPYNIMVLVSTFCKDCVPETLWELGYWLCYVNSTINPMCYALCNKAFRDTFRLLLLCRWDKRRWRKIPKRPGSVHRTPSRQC
CHO-K1 Ca ag – M1 agonist counterscreen hit in parental CHO-K1 cells. AID 602248. activation, % at 3 µM. Fluo-8 calcium fluorescence; scaled to maximal ATP response, vehicle zero. hit rate 0.48% among 360,000; in the data active means activation above about 15%;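 further: untransfected CHO-K1 host cells lacking M1 receptor as counterscreen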
M1 PAM – human CHRM1 positive allosteric modulation; hit rate 0.088% among 360,000; activation, % at 3 µM; CHO-K1 hM1, Fluo-8 calcium fluorescence, ACh EC20; 0% = ACh EC20, 100% = maximal ACh; P11229; in the data active means activation above about 19%, passing the limit was not always enough
M1 ag – activates human CHRM1 receptor. CHO-K1 hM1, Fluo-8 calcium fluorescence, agonist mode; 0% DMSO, 100% acetylcholine EC100. activation, % at 3 µM. hit rate 0.33% among 360,000. P11229;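 active means activation above the run's mean compound activation plus 3 SD, cut at about 16% in these data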;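 further: peak over basal fluorescence ratio within a 140 s kinetic read after compound addition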
CHO-K1 Ca antag – M1 antagonist counterscreen hit in parental CHO-K1 cells; ATP-induced calcium, Fluo-8 fluorescence; hit rate 0.6% among 360,000; inhibition, % at 3 µM;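 active means inhibition above a per-plate cutoff, the plate's mean sample inhibition plus 3 SD, cut at about 24% in these data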;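 further: 0% = DMSO plus EC80 ATP and 100% = DMSO alone without ATP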
M1 PAM parental – counter-screen for M1 PAMs: effect in parental CHO-K1 cells; ATP EC20, Fluo-8 calcium fluorescence; 0% at ATP EC20, 100% at ATP max; activation, % at 3 µM; hit rate 0.02% among 360,000;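 active means activation above the run cutoff, the mean activation of all test compounds plus 3 SD, cut at about 40% in these data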;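 further: peak over basal fluorescence ratio in a 140 s read after ATP addition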
An asterisk follows results filed as active. Sampled rows, rich in hits. Any-hit rate of the full collection: about 2.3%.

For COCCCNC(=O)Cc1coc2ccc3ccccc3c12 the results were CHRM1 antagonist -5, CHO-K1 Ca ag 1, M1 PAM 7, M1 ag -6, CHO-K1 Ca antag -10 and M1 PAM parental 9.
`Nc1ccc(C(=O)N/N=C/c2cn(Cc3ccccc3F)c3ccccc23)cc1` gave CHRM1 antagonist 19, CHO-K1 Ca ag 5, M1 PAM -4, M1 ag 2, CHO-K1 Ca antag -3 and M1 PAM parental -18.
O=C(CSc1nnc(Cc2ccccc2)c(=O)[nH]1)Nc1ccccc1 was read as CHRM1 antagonist -3, CHO-K1 Ca ag 1, M1 PAM 1, M1 ag -2, CHO-K1 Ca antag -7 and M1 PAM parental 18.
`CC(C)(C)c1ccc(C(=O)N2CCC(=O)N(C(COCc3ccccc3)Cc3ccccc3)CC2)cc1` (centres undefined) gave CHRM1 antagonist 33*, CHO-K1 Ca ag 2, M1 PAM -22, M1 ag -5, CHO-K1 Ca antag -1 and M1 PAM parental -13.
For c1ccc(C(c2nnnn2C2CCCC2)N2CCCCCC2)nc1 (centres undefined) the results were CHRM1 antagonist 34*, CHO-K1 Ca ag 0, M1 PAM -27, M1 ag -13, CHO-K1 Ca antag 19 and M1 PAM parental -6.
O=C(Nc1cccc(Cl)c1)Nc1cc(S(=O)(=O)N2CCCCC2)ccc1Cl was read as CHRM1 antagonist 25*, CHO-K1 Ca ag 1, M1 PAM -19, M1 ag -3, CHO-K1 Ca antag 38* and M1 PAM parental -15.
For CCN(CC)c1ccc(NC(=O)c2ccc3c(c2)OCO3)cc1 the results were CHRM1 antagonist -24, CHO-K1 Ca ag 1, M1 PAM 7, M1 ag -8, CHO-K1 Ca antag -4 and M1 PAM parental 19.
For O=C1CCCC/C1=C/Nc1ccc2c(c1)OCO2 the results were CHRM1 antagonist 8, CHO-K1 Ca ag 0, M1 PAM -7, M1 ag -2, CHO-K1 Ca antag 29* and M1 PAM parental -7.
For CCCCC(CC)CN=C(N)NC(N)=NCCCCCCN=C(N)NC(N)=NCC(CC)CCCC (centres undefined) the results were CHRM1 antagonist 88*, CHO-K1 Ca ag 3, M1 PAM -25, M1 ag 58*, CHO-K1 Ca antag -1 and M1 PAM parental 13.
For Cc1ccc(O)c([C@H](CCN(C(C)C)C(C)C)c2ccccc2)c1 the results were CHRM1 antagonist 100*, CHO-K1 Ca ag 0, M1 PAM -27, M1 ag -8, CHO-K1 Ca antag 8 and M1 PAM parental -5.
For Cc1cc2cc(CNC(=O)c3ccc(S(=O)(=O)N(C)C)cc3)ccc2n1C the results were CHRM1 antagonist 30*, CHO-K1 Ca ag 1, M1 PAM -26, M1 ag -12, CHO-K1 Ca antag 22 and M1 PAM parental -12.
COc1ccc(C(=O)NNC(=S)NC(=O)c2ccco2)cc1 was read as CHRM1 antagonist -6, CHO-K1 Ca ag 7, M1 PAM 2, M1 ag 7, CHO-K1 Ca antag -4 and M1 PAM parental 8.
`COc1ccc(Cc2noc(CN3CCN(c4ccc(Cl)cn4)CC3)n2)cc1OC` gave CHRM1 antagonist 3, CHO-K1 Ca ag 22*, M1 PAM 1, M1 ag -4, CHO-K1 Ca antag 4 and M1 PAM parental 0.
CCN(CC)CCn1c2c(c(SCC(=O)Nc3cccc(C(C)=O)c3)nc1=O)CCCC2 was read as CHRM1 antagonist 61*, CHO-K1 Ca ag 2, M1 PAM -25, M1 ag -7, CHO-K1 Ca antag -10 and M1 PAM parental 1.
`Cc1ccc2c(c1)NC(=O)[C@@]1(C)[C@@H](c3ccccc3)[C@H]3COc4ccccc4[C@@H]3N1C2=O` gave CHRM1 antagonist 5, CHO-K1 Ca ag 0, M1 PAM -7, M1 ag -5, CHO-K1 Ca antag -11 and M1 PAM parental 4.
Nc1ccc(C(=O)OCc2nc3ccccc3s2)cc1 was read as CHRM1 antagonist -5, CHO-K1 Ca ag 1, M1 PAM 6, M1 ag -5, CHO-K1 Ca antag -12 and M1 PAM parental -3.
C=CC[C@@H](CC(=O)N(CCO)Cc1ccccc1)C(=O)NC[C@@H](OC(=O)[C@@H](CC=C)Cc1ccc(F)cc1)c1ccccc1 was read as CHRM1 antagonist 14, CHO-K1 Ca ag 0, M1 PAM -3, M1 ag -5, CHO-K1 Ca antag 2 and M1 PAM parental 15.
Screening COc1ccc(C(=O)NC(=S)Nc2ccc(CN3CCOCC3)cc2)cc1Cl returned CHRM1 antagonist 11, CHO-K1 Ca ag 13, M1 PAM -12, M1 ag 1, CHO-K1 Ca antag 0 and M1 PAM parental 2.
For O=C(CN1CCCCCC1)Nc1ccc(Oc2ccccc2)cc1 the results were CHRM1 antagonist 42*, CHO-K1 Ca ag 2, M1 PAM -23, M1 ag -6, CHO-K1 Ca antag -15 and M1 PAM parental 10.
For OC[C@@H]1CN(Cc2ccc(-c3ccccc3)cc2)C[C@H](n2cnc3c(NCc4ccco4)ncnc32)O1 the results were CHRM1 antagonist 19, CHO-K1 Ca ag 8, M1 PAM 1, M1 ag 6, CHO-K1 Ca antag 25* and M1 PAM parental -13.
`COc1ccc(Nc2nc(Cl)c(C=O)s2)cc1` gave CHRM1 antagonist 37*, CHO-K1 Ca ag 7, M1 PAM -17, M1 ag -3, CHO-K1 Ca antag 8 and M1 PAM parental -6.
For CCCC(=O)N1CCC1(C)C(=O)Nc1cc(OC)c(OC)c(OC)c1 (centres undefined) the results were CHRM1 antagonist -6, CHO-K1 Ca ag 0, M1 PAM 0, M1 ag -3, CHO-K1 Ca antag -2 and M1 PAM parental -3.
For O=C(Nc1ccn(CCCNCc2ccccn2)c(=O)n1)OCc1ccccc1 the results were CHRM1 antagonist -9, CHO-K1 Ca ag 0, M1 PAM 1, M1 ag -10, CHO-K1 Ca antag -11 and M1 PAM parental 20.
`C[C@H]1CN([C@@H](C)CO)C(=O)CCCn2nncc2CO[C@@H]1CN(C)Cc1cccc(C(=O)O)c1` gave CHRM1 antagonist 19, CHO-K1 Ca ag 2, M1 PAM -7, M1 ag -5, CHO-K1 Ca antag 18 and M1 PAM parental 1.
`CC(C)CC(=O)Nc1nnc(S(=O)(=O)N2CCc3ccccc32)s1` gave CHRM1 antagonist 5, CHO-K1 Ca ag 0, M1 PAM 3, M1 ag 0, CHO-K1 Ca antag 29* and M1 PAM parental -9.
`O=C(COC(=O)c1ccc(CSc2ccc(Cl)cc2)cc1)Nc1ccccc1` gave CHRM1 antagonist -1, CHO-K1 Ca ag 0, M1 PAM 1, M1 ag -3, CHO-K1 Ca antag 5 and M1 PAM parental 0.

Compound activity as filed in PubChem BioAssay.
